Reference: PubChem BioAssay (NCATS)
Results filed as inconclusive are left out. Unmarked numbers belong to inactive results. Activity calls are given as the source filed them. The call rests on the fitted dose curve.

Assay: A High-Content qHTS Against Drug Library for the Identification of Small Molecules that Inhibit DYT1 Early Onset Primary Dystonia-Associated Cell Pathology (AID 1645839)
Conditions: HEK293 Flp-In EGFP-delE TorsinA, punctate imaging, 48 h; series mostly up to 46.1 µM; % pathology change, negative = correction: at the top concentration
Text: Nicole Calakos M.D., Ph.D.
Duke University School of Medicine, Durham, NC
In DYT1 dystonia due to delGAG in the TOR1A gene, there is a robust and widely replicated finding of TorsinA protein mislocalization caused when the mutant protein is in excess of the wildtype protein (1-7). Stable HEK293 cell lines were created that replicate this phenomenon. Inducible expression of an EGFP-hu delE TorsinA encoding cDNA causes pronounced punctate cellular distribution. […] This phenotypic difference in EGFP-huTorsinA fusion protein distribution serves as an indicator of cell pathology. […] RNAi screen results with the assay were validated in DYT1 patient cell phenotypes, intersected with a known dystonia gene, and led to discovery of new human genetic dystonia associations.
The bioassay described herein is a high-content image screen with two readouts. The "%pathology" readout is the primary qHTS data channel, while the "cellcount" is the counterscreen qHTS channel. Desired active compounds are those that show inhibition in %pathology channel but no activity or minimal toxicity in cellcount readout.
1. Kustedjo, K., Bracey, M.H., and Cravatt, B.F. (2000). […] J. Biol. Chem. 275, 27933 - 27939.
2. Bragg, D.C., Kaufman, C.A., Kock, N., and Breakefield, X.O. (2004). Inhibition of N-linked glycosylation prevents inclusion formation by the dystonia-related mutant form of torsinA. Mol. Cell. Neurosci. 27, 417 - 426.
3. Gonzalez-Alegre, P., and Paulson, H.L. (2004). Aberrant Cellular Behavior of Mutant TorsinA Implicates Nuclear Envelope Dysfunction in DYT1 Dystonia. J. Neurosci. 24, 2593 - 2601.
4. Goodchild, R.E., and Dauer, W.T. (2004). Mislocalization to the nuclear envelope: an effect of the dystonia-causing torsinA mutation. Proc. Natl. Acad. Sci. U. S. A. 101, 847 - 852.
5. Kock, N., Allchorne, A.J., Sena-Esteves, M., Woolf, C.J., and Breakefield, X.O. (2006). RNAi blocks DYT1 mutant torsinA inclusions in neurons. Neurosci. Lett. 395, 201 - 205.
6. Hewett, J.W., Nery, F.C., Niland, B., Ge, P., Tan, P., Hadwiger, P., Tannous, B.A., Sah, D.W.Y., and Breakefield, X.O. (2008). siRNA knock-down of mutant torsinA restores processing through secretory pathway in DYT1 dystonia cells. Hum. Mol. Genet. 17, 1436 - 1445.
7. Calakos, N., Patel, V.D., Gottron, M., Wang, G., Tran-Viet, K.N., Brewington, D., Beyer, J.L., Steffens, D.C., Krishnan, R.R., and Zuchner, S. (2010). Functional evidence implicating a novel TOR1A mutation in idiopathic, late-onset focal dystonia. J. Med. Genet. 47, 646 - 650.
8. Rittiner* JE, Caffall* ZF, Hernandez-Martinez R, Sanderson SM, Pearson JL, Tsukayama KK, Liu AY, Xiao C, Tracy S, Shipman MK, Hickey P, Johnson J, Scott B, Stacy M, Saunders-Pullman R, Bressman S, Simonyan K, Sharma N, Ozelius LJ, Cirulli ET, Calakos N. Functional Genomic Analyses of Mendelian and Sporadic Disease Identify Impaired eIF2alpha Signaling as a Generalizable Mechanism for Dystonia. Neuron. 2016 Dec 21;92(6):1238-1251. doi: 10.1016/j.neuron.2016.11.012. Epub 2016 Dec 8. PMID: 27939583; PMCID: PMC5320521.
High-content, High-throughput Drug Screening Assay
The TorsinA mislocalization assay was modified from the previously published assay to accommodate compound testing in 1536 well format.1 Briefly, Flp-In T-REx 293 cells from Invitrogen in which a single copy of a cDNA is recombined into a specific genomic locus was used to create tetracycline-inducible expression of cDNA encoding either EGFP-hTOR1A (WT) or EGFP-delE hTOR1A (DYT1). WT and DYT1 cells were diluted to a concentration of 2 x 10^5 cells/mL in reduced serum media (DMEM High Glucose containing 1% tetracycline-tested FBS, 2 mM L-Glutamine, and 1% Penicillin/Streptomycin). 4 µl of WT cells and 4 µl of DTY1 cells were added to column 1 and columns 2-48, respectively, of a poly-D-lysine-coated, low base, black, clear bottom 1536 well plate (Corning, Corning, NY) using the BioRAPTR FRD Microfluidic Workstation (Beckman Coulter, Indianapolis, IN). The final cell number was 800 cells/well. […]
Potency means the concentration at half of the fitted maximal effect.

Row | SMILES | % pathology change, negative = correction [%] | Potency
1 | CC(C)NCC(O)COc1ccc(CCOCC2CC2)cc1 (stereo not given) | -0.326 | 
2 | Nc1nc2c(ncn2COC(CO)CO)c(=O)[nH]1 | 17.7 | 
3 | COc1nc(C)nc(Cl)c1NC1=NCCN1 | 8.7 | 
4 | Cc1cn([C@H]2C[C@H](N=[N+]=[N-])[C@@H](CO)O2)c(=O)[nH]c1=O | 4.25 | 
5 | NC(=O)OCC(COC(N)=O)c1ccccc1 | -1.14 | 
6 | CN1C(C(=O)Nc2ccccn2)=C(O)c2ccccc2S1(=O)=O | 0.34 | 
7 | Cc1ccccc1N1C(=O)c2cc(S(N)(=O)=O)c(Cl)cc2NC1C (stereo not given) | -2.94 | 
8 | Clc1ccc2nsnc2c1NC1=NCCN1 | 9.88 | 
9 | Cn1cnc2c1c(=O)[nH]c(=O)n2C | -0.232 | 
10 | C[C@@H]1CC(=O)NN=C1c1ccc(NN=C(C#N)C#N)cc1 | -8.24 | 
11 | Nc1nnc(-c2cccc(Cl)c2Cl)c(N)n1 | 14.3 | 
12 | NC12CC3CC(CC(C3)C1)C2 | 2.7 | 
13 | CN(C)c1nc(N(C)C)nc(N(C)C)n1 | 3.52 | 
14 | COc1ccc(C2CNC(=O)C2)cc1OC1CCCC1 (stereo not given) | 12.9 | 
15 | COc1cc2c(c(OC)c1OC)-c1ccc(OC)c(=O)cc1[C@@H](NC(C)=O)CC2 | -71.5 | 
16 | Cn1c(=O)c2c(ncn2C)n(C)c1=O | 2.11 | 
17 | CC1(C)O[C@H]2CC(=O)OC[C@]23[C@H]2CC[C@@]4(C)[C@H](c5ccoc5)OC(=O)[C@H]5O[C@]54[C@]2(C)C(=O)C[C@@H]13 | -21 | 
18 | O=c1c(-c2ccc(O)cc2)coc2cc(O)cc(O)c12 | -22.4 | 
19 | Nc1ccn([C@H]2CC[C@@H](CO)O2)c(=O)n1 | 28.7 | 
20 | Clc1ccc(C(c2ccccc2Cl)C(Cl)Cl)cc1 (stereo not given) | 1.36 | 

Row | SMILES | % pathology change, negative = correction [%] | Potency
21 | O=c1[nH]cc(F)c(=O)[nH]1 | 20 | 
22 | CCc1cccc2c3c([nH]c12)C(CC)(CC(=O)O)OCC3 (stereo not given) | -1.58 | 
23 | C[C@](N)(Cc1ccc(O)c(O)c1)C(=O)O | 0.853 | 
24 | CN(Cc1cnc2nc(N)nc(N)c2n1)c1ccc(C(=O)N[C@@H](CCC(=O)O)C(=O)O)cc1 | -10.3 | 
25 | CCOC(=O)c1ncn2c1CN(C)C(=O)c1cc(F)ccc1-2 | -17 | 
26 | N[C@@H](Cc1c[nH]c2ccc(O)cc12)C(=O)O | 12.2 | 
27 | Nc1c2c(nc3ccccc13)CCCC2 | 0.76 | 
28 | CC(C)(C)C(=O)Oc1ccc(S(=O)(=O)Nc2ccccc2C(=O)NCC(=O)O)cc1 | 2.39 | 
29 | O=C1N(c2ccccc2)c2ccccc2C1(Cc1ccncc1)Cc1ccncc1 | -4.27 | 
30 | CC(C)C(=O)Nc1ccc([N+](=O)[O-])c(C(F)(F)F)c1 | -4.43 | 
31 | NCCCCCC(=O)O | 2.8 | 
32 | CC(COc1ccccc1)N(CCCl)Cc1ccccc1 (stereo not given) | 8.37 | 
33 | NC(=O)NO | -15.4 | 
34 | CNCCCC12CCC(c3ccccc31)c1ccccc12 |  | 12.6 µM (active)
35 | CC(C(=O)O)c1cccc(C(=O)c2ccccc2)c1 (stereo not given) | 2.15 | 
36 | O=C(c1ccc(F)cc1)C1CCN(CCn2c(=O)[nH]c3ccccc3c2=O)CC1 | -6.39 | 
37 | CN1CCN2c3ccccc3Cc3ccccc3C2C1 (stereo not given) | -20.2 | 
38 | Cn1c(=O)c2[nH]cnc2n(C)c1=O | 10.2 | 
39 | CN1CCC(=C2c3ccccc3CC(=O)c3sccc32)CC1 | -13.9 | 
40 | COc1ccccc1OCC(O)CN1CCN(CC(=O)Nc2c(C)cccc2C)CC1 (stereo not given) | -3.5 | 
